L3MBTL1 block: qHTS Assay for the Inhibitors of L3MBTL1. Lethal(3)malignant brain tumor-like protein 1 (Homo sapiens), Q9Y468. AlphaScreen L3MBTL1–H3K9me1 peptide binding. Potency, µM (doses to about 57.1 µM), inactives show at the top dose activity, negative = inhibition, actives largely listed as inhibitors. actives 0.66% (n = 230,000); further: on the % scale 0 is the no-effect control and ±100 the full control effect; nearly all actives have a fitted effect of over 60% in size
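Displacement of a biotinylated histone H3(1-15) peptide monomethylated at Lys9 (75 nM) from L3MBTL1 (50 nM) was measured by AlphaScreen after a 30 min room-temperature compound incubation; cefsulodin titration served as intraplate control.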
BAZ2B block: qHTS Assay for Inhibitors of BAZ2B | Bromodomain adjacent to zinc finger domain protein 2B (Homo sapiens), Q9UIF8 | AlphaScreen BAZ2B-H3K14Ac peptide displacement | Potency, µM (doses to about 114 µM), for the others: at the highest dose activity change, negative = inhibition, most hits filed as inhibitors | actives 4.4% (n = 360,000) | AID 504333, 2011; further: on the % scale 0 is the no-effect control and ±100 the full control effect; nearly all actives have a fitted effect of over 60% in size
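Compounds, titrated to a top concentration of 110 uM, were incubated 30 min at room temperature with preformed BAZ2B/acetyl-K14 H3 peptide complex (50 nM each). Proximity signal was measured by AlphaScreen after 20 min with beads.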
HP1b binding inh: HTS for Inhibitors of HP1-beta Chromodomain Interactions with Methylated Histone Tails. AlphaScreen HP1-beta / biotin-H3K9me3 peptide binding. AID 540317, 2011. Potency, µM (doses to about 114 µM), without a hit: top-dose activity change, negative = inhibition, most hits filed as inhibitors. actives 0.56% (n = 390,000). Chromobox protein homolog 1 (Homo sapiens), P83916; further: nearly all actives have a fitted effect of over 70% in size
Target sequence (P83916 whole entry, looked up): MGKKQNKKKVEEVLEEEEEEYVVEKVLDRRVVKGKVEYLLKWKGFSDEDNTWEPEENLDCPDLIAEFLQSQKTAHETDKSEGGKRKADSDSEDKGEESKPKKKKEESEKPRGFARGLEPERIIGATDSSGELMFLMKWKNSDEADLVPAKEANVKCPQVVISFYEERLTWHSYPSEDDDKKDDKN
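AlphaScreen: HP1-beta (50 nM) preformed 30 min with biotin-H3(1-18)K9me3 peptide (50 nM) in PBS pH 7.4, 0.01% Tween-20. Compound added for 30 min at RT, then streptavidin donor/nickel chelate acceptor beads (10 ug/mL) for 30 min.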
JMJD2A Tudor inh: qHTS Assay for Inhibitors of JMJD2A-Tudor Domain | Lysine-specific demethylase 4A (Homo sapiens), O75164 | AlphaScreen JMJD2A-Tudor / H3K4me3 peptide binding | Potency, µM (highest dose often 114 µM), without a hit: top-dose activity change, negative = inhibition, usual class: inhibitors | actives 4.4% (n = 390,000); further: on the % scale 0 is the no-effect control and ±100 the full control effect; nearly all actives have a fitted effect of over 50% in size
G9a inh: qHTS Assay for Inhibitors of Histone Lysine Methyltransferase G9a. actives 8.8% (n = 350,000). Potency, µM (titrated, usually from 102 µM), inactives show at the top dose activity, negative = inhibition, hits mostly inhibitors. G9a H3K9 monomethylation, AlphaScreen, 2 h; further: on the % scale 0 is the no-effect control and ±100 the full control effect; nearly all actives have a fitted effect of over 75% in size
Target sequence (Q96KQ7 913-1193 limits assumed): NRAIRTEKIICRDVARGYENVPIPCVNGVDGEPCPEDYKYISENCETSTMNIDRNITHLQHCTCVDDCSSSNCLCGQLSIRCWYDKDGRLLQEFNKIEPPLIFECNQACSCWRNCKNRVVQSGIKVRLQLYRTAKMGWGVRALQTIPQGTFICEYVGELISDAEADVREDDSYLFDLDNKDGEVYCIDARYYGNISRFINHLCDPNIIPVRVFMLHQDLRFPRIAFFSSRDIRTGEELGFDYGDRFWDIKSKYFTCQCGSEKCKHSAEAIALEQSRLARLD
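G9a (20 nM) was preincubated 15 min with compound, then reacted 2 h at room temperature with 500 nM biotin-H3K9 peptide and 20 µM SAM. Monomethyl-H3K9 detected by AlphaScreen using anti-H3K9me1 antibody.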
* = called active by the depositor; ? = inconclusive; · = no result shown; ! = not active in a repeat; [ ] = another dose, or the depositor's remark. Rows were chosen to be rich in hits. Some 11% of all compounds tested hit in one or more screens of this group. The call rests on the fitted dose curve; in most records, active means well fitted inhibition curve with a large enough effect; inconclusive means small, poorly fitted or top-dose-only effect; inactive means no such curve, though single readings can be large or run the other way. Potency means the concentration at half of the fitted maximal effect.

SMILES | L3MBTL1 block | BAZ2B block | HP1b binding inh | JMJD2A Tudor inh | G9a inh
O=C1NC(=O)C(=Cc2ccc(N3CCOCC3)cc2)C(=O)N1 | 4% | -3% | 50% | 0% | 45µM*
CN1C(=O)/C(=C/C=C/c2ccco2)C(=O)NC1=S | · | 32µM* | 11µM* | ? | 2.8µM*
COc1ccc(CN2C(=O)NC(=O)/C(=C\c3cccc(OC)c3OC)C2=O)cc1 | · | ? | 11% | 56µM* | ?
CCc1nn2c(=O)c(C)c(N3CCNCC3)nc2s1 | · | · | · | -3% | ·
CCOC(=O)C1CCN(/C=C2/C(=O)NC(=O)N(Cc3ccco3)C2=O)CC1 | 14µM* | ? | -13% | ? | ?
CN1CCCC2(CCN(C(=O)Oc3ccccc3)CC2)C1 | · | · | · | · | 9%[12.7 µM]
Cc1cccc(N=Nc2ccc(N(C)C)cc2)c1 | · | 7.1µM* | 11µM* | 14µM* | 8.9µM*
Cc1nc(-c2ccc(-c3ccc(C(=O)N4CCc5cc6c(cc54)C4(CCN(C)CC4)CO6)cc3)c(C)c2)no1 | · | · | · | · | -14%[12.7 µM]
Cc1ccc(S(=O)(=O)N(C)CCCC(=O)N2CCN(c3ccccn3)CC2)cc1 | 5% | -30% | 32% | -24% | ?
Cc1ccc(N2C(=O)NC(=O)/C(=C/c3ccc(OC(=O)c4cccs4)cc3)C2=O)cc1 | -5% | 8% | 43% | 89µM* | 13µM*
COc1ccc(NC(c2ccccc2)P(=O)(Oc2ccccc2)Oc2ccccc2)cc1 (stereo not given) | -24% | 25µM* | 2% | ? | 25µM*
CCC(C)N1C(=O)NC(=O)C2(Cc3cc(C)ccc3N(C)C2)C1=O (stereo not given) | -4% | · | 50% | -13%[57.1 µM] | ?
O=C(O)CC1OCC=C2CN3CCC45c6ccccc6NC4C1C2CC35 (stereo not given) | · | 1% | 24% | -9% | -2%[59 µM]
COc1cc(N2CCOCC2)ccc1/C=C1\C(=O)NC(=O)N(Cc2cccs2)C1=O | · | 1% | 20% | -19% | 32µM*
COc1cccc(CNCCc2cccc(F)c2)c1OC | 0%[2.29 µM] | 79µM* | ? | 28µM* | -9%[0.501 µM]
COc1ccc(NC(=O)c2ccco2)cc1NC(=O)COc1cc(C)cc(C)c1 | · | -24% | 41% | -16% | -32%[59 µM]
NC1CCc2cc(O)c(O)cc2C1 (stereo not given) | 0% | -4% | ? | 11µM* | 1.5µM*
Fc1ccc2c(c1)nnn2C1CCN(Cc2nnnn2CCc2ccccc2)CC1 | -2% | ? | 27% | -22% | 50µM*
[Cl-].[Cl-].[Hg+2] | · | · | · | · | 1.3µM*
COc1ccc(C2CC(c3c(O)n(CCc4ccccc4)c(=O)[nH]c3=O)=NN2)cc1OC (stereo not given) | -15% | 22µM* | 38% | -29% | 56µM*
O=S(c1ccccc1)c1ccccc1 | · | · | 42% | -5% | ·
COC(=O)C1=C(C(=O)OC)SC2(S1)C(C(=O)OC)=C(C(=O)OC)Sc1c2ssc1=O | · | · | 16µM* | 40µM* | ·
CC1(C)CC(=O)C(C=NCCN2CCN(C(=O)Cc3ccc(F)cc3)CC2)=C(O)C1 | -2% | 7% | 56% | -7% | 35µM*
Clc1cccc(CN2CCCCC2c2cccnc2)c1 (stereo not given) | -5% | ? | 50% | -13% | 56µM*
O=C(O)c1ccc[nH]c1=S | -1% | 40µM* | 38% | 0.89µM* | 3.5µM*
SMILES | L3MBTL1 block | BAZ2B block | HP1b binding inh | JMJD2A Tudor inh | G9a inh
Cc1cc(C=C2C(=O)N(C)C(=O)N(C)C2=O)c(C)n1-c1ccccc1 | · | -8% | 65% | -5% | 7.9µM*
CN1CCC(O)(c2cccs2)C(C(=O)c2cccs2)C1 (stereo not given) | 1% | -18% | 6% | -18% | 25µM*
C=CCN1C(=O)NC(=O)/C(=C/c2c(CCN(C)C(=O)c3ccccc3)cc3c(c2OC)OCO3)C1=O | -4% | -37% | 41% | -20% | ?
O=S1(=O)OCCC(c2ccccc2)N1Cc1ccccc1 (stereo not given) | 7% | -4% | 51% | 26% | -1%
Cc1cccc(-n2c(CC3C(=O)Nc4ccc(C)cc43)nc3ccccc3c2=O)c1 (stereo not given) | · | -31% | 11% | -31% | ?
CCCN(CCC)[C@H]1CCc2c(F)ccc(O)c2C1 | · | · | · | · | 50µM*
CCc1nc(SC)ncc1C(=O)Nc1ccc(Cl)cc1C(=O)c1ccccc1 | · | -1% | 28% | -18% | -1%[59 µM]
O=C(Cc1coc2cc3c(cc12)CCC3)OCC(=O)N1CCCC1=O | · | ? | 57% | 12% | 41%
CC(=O)OCC1=C(C(=O)[O-])N2C(=O)[C@@H](NC(=O)CCC[C@@H](N)C(=O)[O-])[C@H]2SC1.[Zn+2] | · | · | · | · | 14%[12.7 µM]
C/C(=N\Nc1ccccc1)c1c(O)n(Cc2ccccc2)c(=O)[nH]c1=O | 15% | -11% | 29% | ? | 10µM*
C#CCNc1ccncc1S(=O)(=O)NC(=O)NC(C)C | 3% | -9% | 24% | 50µM* | ?
O=C(Nc1ccccc1F)Oc1cccc(OC(=O)Nc2ccccc2F)c1 | 0% | -10% | 43% | -1% | 1%
CC1OC(OC2C(O)CC(OC3C(O)CC(OC4CCC5(C)C(CCC6C5CCC5(C)C(C7=CC(=O)OC7)CCC65O)C4)OC3C)OC2C)CC(O)C1O (stereo not given) | · | · | · | · | 13%[59 µM]
CCCN1CCCC2Cc3nc(N)ncc3CC21 (stereo not given) | · | · | · | · | -7%[59 µM]
CCCOc1ccc(N2CC(C(=O)Nc3ccccc3F)CC2=O)cc1 (stereo not given) | 0% | 2% | 27% | -8% | ?
O=C(COc1ccccc1F)N1CCN(Cc2cc(=O)n3nc(-c4ccccc4Cl)sc3n2)CC1 | · | 18% | 23%[57 µM] | -16% | 51%[59 µM]
C[N+]1(C)CCc2cc3c(cc2[C@H]1[C@@H]1OC(=O)c2c1ccc1c2OCO1)OCO3 | 4% | ? | 50% | 25µM*! | 22µM*!
Cc1ccc(OCCn2cccc2/C=C2/C(=O)NC(=O)N(Cc3ccco3)C2=O)cc1 | · | -35% | 4% | -30% | 50µM*
COc1ccccc1CNC(=O)C(NS(=O)(=O)c1ccc2c(c1)oc(=O)n2C)C(C)C (stereo not given) | · | -2% | 46% | -6% | -3%
N[C@@]1(C(=O)O)CC[C@@H](C(=O)O)C1 | 0% | -1% | -16% | 50µM* | 30µM*!
CC(N)Cc1c[nH]c2ccc(OCc3cccs3)cc12 (stereo not given) | · | · | -8% | ? | 21%[59 µM]
COc1cc([C@@H]2c3cc4c(cc3C[C@H]3COC(=O)[C@@H]32)OCO4)cc(OC)c1O | · | · | 22% | -12% | ·

Screening data as filed in PubChem BioAssay.
